In the library only some 4% were active in any assay of this set; here they are far more common.
Wnt bcat act: activates Wnt/beta-catenin signaling in a reporter cell assay; activator, plate reader; activation, % at 9.35 µM; 300,000 compounds, 1.2% hits; in the data active means activation above about 30%, passing the limit was not always enough; inconclusive means no clear call, values can overlap the other calls
esBAF inh: inhibitors of esBAF chromatin remodeling in mouse ES cells; Bmi1-luciferase knock-in reporter, 24 h; 100% = twice the neutral-well signal; reporter increase, % at 12.5 µM; 350,000 compounds, 2% hits; in the data active means activation above about 40%; inconclusive means no clear call, values can overlap the other calls;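 further: a rise in the Bmi1 reporter signal indicates esBAF inhibition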
C2C12 statin: protects C2C12 myotubes from simvastatin toxicity | ATP luminescence, 48 h; scaled: DMSO 0, geranylgeraniol control 100 | rescue of ATP level, % at 7.49 µM | 330,000 compounds, 0.78% hits;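 active means mean ATP rescue above about 67%, or every replicate alone reaching that limit, limit read from the data, passing the limit was not always enough; inconclusive means no clear call, values can overlap the other calls; inactive means mean under the limit and some replicate under it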;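 further: myotubes were challenged with 10 µM simvastatin during compound exposure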
TRPM1 prom inh: inhibitors of MITF-driven TRPM1 promoter in melanoma cells; SK-MEL-5 TRPM1 promoter luciferase, 24 h; inhibition, % at 12.5 µM; 330,000 compounds, 0.83% hits;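 active means mean inhibition across replicates of 60% or more, whatever share of single replicates reaches that level; inconclusive means some that reach 60%, reason not given; inactive means mean inhibition across replicates below 60%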
EBV LMP1 NFkB: reduces LMP1-driven NF-kappaB luciferase signal. 350,000 compounds, 0.69% hits. LMP1-induced NF-kappaB luciferase reporter cells, luminescence. AID 504558. inhibition, % at 12.5 µM; in the data active means inhibition above about 41%; inconclusive means no clear call, values can overlap the other calls
MITF act: activators of MITF-driven TRPM1 promoter activity in SK-MEL-5 cells. 300,000 compounds, 0.75% hits. activation, % at 12.5 µM. SK-MEL-5 TRPM1-promoter luciferase, 24 h; % of positive control, neutral wells = 0;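 active means mean activation of at least 80% with every replicate also reaching 80%; inconclusive means mean reaches 80% but some replicate falls short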
Ring1 derepress: confirmation of esBAF inhibitors: Ring1 de-repression in mouse ESCs | fold change at 33 µM | shares compounds with esBAF inh | AID 743176 | 550 tested, under 10 active | mouse ESC E14, Ring1 mRNA RT-qPCR fold change;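 active means Ring1 gene expression raised more than 2-fold over untreated cells in both replicates at either tested dose; inconclusive means only one replicate above 2-fold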;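 further: Ring1 transcript normalised to actin housekeeping signal by TaqMan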
Fgf4 repress: esBAF inhibition confirmed by Fgf4 repression; AID 743177; mouse ESC E14, Fgf4 mRNA qPCR fold change; active compounds read low; Fgf4 expression fold change at 33 µM; shares compounds with esBAF inh; 550 compounds, 4% hits;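 active means Fgf4 expression under 0.8 fold of control in both repeat measurements at one or both tested doses; inconclusive means under 0.8 fold in just a single repeat measurement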;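 further: Fgf4 transcript normalised to actin in duplex TaqMan qPCR; cells exposed to compound for 24 h before lysis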
esBAF Bmi1 qPCR: de-represses Bmi1 in mouse ESCs, confirming esBAF inhibition | fold change at 33 µM | mouse ESE14 ES cells, Bmi1 mRNA qPCR fold; active compounds read high | 550 tested, under 10 active | shares compounds with esBAF inh | AID 743180;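 active means Bmi1 expression fold change above 6 at either tested concentration, seen in replicate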;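 further: higher fold means more Bmi1 de-repression and stronger esBAF inhibition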
A549 cytotox: cytotoxicity in A549 cells. shares compounds with esBAF inh. plate reader. cell viability change % (negative = cytotoxic), % at 25 µM, hits read low. 550 tested, under 10 active. AID 743188; call rule not given here
HepG2 cytotox SP: HepG2 cell cytotoxicity at single point; shares compounds with esBAF inh; plate reader; active compounds read low; 550 compounds, 4% hits; activity change, negative = inhibition, % at 25 µM; in the data active means activity change below about -50%
HEK293 tox SP: HEK293 cell cytotoxicity at single point; shares compounds with esBAF inh; plate reader; activity change, negative = inhibition, % at 25 µM, hits read low; 550 compounds, 3% hits; AID 743190; in the data active means activity change below about -38%, passing the limit was not always enough
Each line names hits and unclear results; the compound was inactive in the other large screens (follow-up assays come after a bar, where shown).

COc1ccc(Br)cc1-c1noc(-c2ccncc2)n1	none (no result: MITF act)
COc1cc(CNc2ccc(S(N)(=O)=O)cc2)ccc1OCc1ccccc1F	esBAF inh 96 (no result: MITF act) | Ring1 derepress inactive | Fgf4 repress inactive | esBAF Bmi1 qPCR inactive | A549 cytotox inactive | HepG2 cytotox SP inactive | HEK293 tox SP inactive
Cc1ccc(C(=O)/C=C/c2ccc(-c3ccccc3[N+](=O)[O-])o2)cc1	none (no result: esBAF inh, C2C12 statin)
O=C(Nc1cccc(Cl)c1Cl)c1ccc(-c2ccccc2)cc1	esBAF inh 74 (no result: Wnt bcat act) | Ring1 derepress inactive | Fgf4 repress inactive | esBAF Bmi1 qPCR inactive | A549 cytotox inactive | HepG2 cytotox SP inactive | HEK293 tox SP inactive
C[C@H](CO)N1C[C@H](C)[C@H](CN(C)Cc2ccc(Cl)c(Cl)c2)Oc2c(NS(=O)(=O)c3ccccc3)cccc2C1=O	none (no result: Wnt bcat act, TRPM1 prom inh, EBV LMP1 NFkB, MITF act)
Cc1ccc(C)c(OCc2nc3ccccc3[nH]2)c1	Wnt bcat act 46, esBAF inh 66 | Ring1 derepress inactive | Fgf4 repress inactive | esBAF Bmi1 qPCR inactive | A549 cytotox inactive | HepG2 cytotox SP inactive | HEK293 tox SP inactive
O=C(/C=C(\O)c1ccccc1)C(=O)NNC(=O)c1ccccc1	none
COc1ccc(NC(=O)Nc2cccc(C)n2)cc1	esBAF inh 66 | Ring1 derepress inactive | Fgf4 repress inactive | esBAF Bmi1 qPCR inactive | A549 cytotox inactive | HepG2 cytotox SP inactive | HEK293 tox SP inactive
c1ccc(Oc2cc(-c3ccccc3)ncn2)cc1	esBAF inh 77 (no result: Wnt bcat act, MITF act) | Ring1 derepress inactive | Fgf4 repress inconclusive | esBAF Bmi1 qPCR inactive | A549 cytotox inactive | HepG2 cytotox SP inactive | HEK293 tox SP inactive
O=C(O)C=C1CCN(c2ncc(C(F)(F)F)cc2Cl)CC1	esBAF inh 63 (no result: MITF act) | Ring1 derepress inactive | Fgf4 repress inactive | esBAF Bmi1 qPCR inactive | A549 cytotox inactive | HepG2 cytotox SP inactive | HEK293 tox SP inactive
CN1CCN(C(=O)c2cc(COc3c(F)cccc3F)on2)CC1c1ccccc1 (configuration not stated)	none
CNC(=O)Cn1nc(-c2ccc(Cl)cc2)c2ccccc2c1=O	none (no result: Wnt bcat act)
CC(C)CCNC(=O)CN(Cc1ccco1)C(=O)c1snc(C(N)=O)c1N	none
COc1cccc(COC(=O)c2cc(S(=O)(=O)N3CCCCC3)ccc2N2CCOCC2)c1OC	none
Nc1c(Cl)cc(N=Nc2ccccc2)cc1Cl	esBAF inh 58 | Ring1 derepress inactive | Fgf4 repress inactive | esBAF Bmi1 qPCR inactive | A549 cytotox inactive | HepG2 cytotox SP -91 | HEK293 tox SP inactive
O=C1Nc2ccccc2N=C(c2ccc3c(c2)OCO3)C1N(C(=O)c1ccc2ccccc2c1)C1CC1 (configuration not stated)	esBAF inh 105 (no result: TRPM1 prom inh, EBV LMP1 NFkB, MITF act) | Ring1 derepress inactive | Fgf4 repress inactive | esBAF Bmi1 qPCR inactive | A549 cytotox inactive | HepG2 cytotox SP inactive | HEK293 tox SP inactive
O=C(NCCN1CCN(c2ccccc2F)CC1)c1ccc2nc3ccccc3c(=O)n2c1	none
CCn1c(C)nc2cc(C(=O)NN=Cc3ccccc3OC(F)F)ccc21	esBAF inh 79, MITF act 90 | Ring1 derepress inactive | Fgf4 repress inactive | esBAF Bmi1 qPCR inactive | A549 cytotox inactive | HepG2 cytotox SP inactive | HEK293 tox SP inactive
O=C(CN1C(=O)NC2(CCc3ccccc3C2)C1=O)NCc1ccco1 (configuration not stated)	none
COC(=O)C[C@@H]1C[C@H]2c3cc(NS(C)(=O)=O)ccc3O[C@H]2[C@H](CO)O1	none (no result: TRPM1 prom inh, MITF act)
